Marburg entry inh – blocks Marburg virus binding to or entry into cells. 300,000 compounds, 1.8% hits. Potency, µM (top dose mostly 37.8 µM), without a hit: at the top dose activity change, negative = inhibition, hits mostly inhibitors. Marburg virus pseudotyped entry inhibition, cell reporter; calls by dose curve; tested in HEK293 cells; also: potency is read from the fitted curve at half-maximal effect
VACV mCherry inh – vaccinia inhibition (mCherry reporter). 310,000 compounds, 0.63% hits. Potency, µM (top dose mostly 36.5 µM), without a hit: top-dose activity change, negative = inhibition, most hits filed as inhibitors. AID 720579. Vaccinia virus mCherry reporter infection, fluorescence; calls by dose curve; tested in A549 cells; also: potency is read from the fitted curve at half-maximal effect; nearly all actives have a fitted effect of over 35% in size
Vaccinia Venus – vaccinia inhibition (Venus reporter) | Vaccinia virus Venus reporter expression, fluorescence | Potency, µM (titrated, usually from 36.5 µM), inactives show at the top dose activity change, negative = inhibition, actives largely listed as inhibitors | 330,000 compounds, 0.46% hits | AID 720580; calls by dose curve; tested in A549 cells; also: potency is read from the fitted curve at half-maximal effect; nearly all actives have a fitted effect of over 30% in size
HCMV antiviral – human cytomegalovirus inhibition. 410,000 compounds, 4.5% hits. activity change, negative = inhibition, % at 57.5 µM. HFF cells, HCMV-luciferase reporter, 72 h; active compounds read low; in the data active = activity change below about -60%; inconclusive = no clear call, values can overlap the other calls; inactive = above about -39%
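HFF cells seeded 16 h at 37C, treated with compounds, infected with luciferase-reporter HCMV at MOI 1 PFU/cell; luciferase read at 72 h post infection, normalized to buffer-only and Salinomycin controls.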
Lassa entry inh – blocks Lassa virus binding to or entry into cells | Lassa virus pseudotype entry inhibition, cell reporter | Potency, µM (titrated, usually from 37.9 µM), inactives show at the top dose activity change, negative = inhibition, usual class: inhibitors | 300,000 compounds, 1.2% hits | AID 540256; calls by dose curve; tested in HEK293 cells; also: potency is read from the fitted curve at half-maximal effect; nearly all actives have a fitted effect of over 50% in size
FMDV antiviral – foot and mouth disease virus antiviral activity; FMDV antiviral cell-based qHTS; Potency, µM (top dose mostly 57.9 µM), for inactives: at the highest dose activity change, negative = inhibition, actives largely listed as inhibitors; 410,000 compounds, 1.2% hits; AID 1159524; calls by dose curve; tested in HEK293T cells; also: read-out not given here; potency is read from the fitted curve at half-maximal effect; nearly all actives have a fitted effect of over 45% in size
Active calls of the source: *; i = inactive; ? = inconclusive; / = not tested or not shown; + = active, no number; [ ] = another dose, or the depositor's remark. The list is not random: actives were taken first. Their share in the collection is about 6.5%. % is scaled to controls: 0 for no effect and ±100 for the full control effect.

SMILES | Marburg entry inh | VACV mCherry inh | Vaccinia Venus | HCMV antiviral | Lassa entry inh | FMDV antiviral
Cc1cc(C)c2c(CC(=O)NC3CCS(=O)(=O)C3)coc2c1 (centres undefined) | / | / | / | + | / | -14.5%
O=C(Nc1ccc(Cl)c(Cl)c1)c1cccc(S(=O)(=O)NCc2cccnc2)c1 | ? | 28.2µM* | ? | -94.8* | 12.6µM* | ?
Nc1nnc(CCCCc2cccs2)o1 | 8.7% | i | 10µM* | -31.7 | -12.4% | -0.9%
CN=C1S/C(=C\c2ccc(N3CCCC3)c(F)c2)C(=O)N1C | 4.5%[46.1 µM] | ? | -7.4% | 35.4 | 16.0%[46.1 µM] | 8.9%
C[C@@H]1CN([C@H](C)CO)C(=O)c2cc(NC(=O)Nc3ccc(C(F)(F)F)cc3)ccc2O[C@H]1CN(C)S(=O)(=O)c1cccs1 | / | -11.5% | ? | -19.4 | / | -21.4%
CC(=O)c1ccc(S(=O)(=O)N2CCN(C(=O)c3ccc(COc4ccccc4)o3)CC2)cc1 | ? | -20.4% | ? | -60.6* | ? | ?
CC(=O)c1ccc(N2CCN(C(=O)c3cc(-c4cccnc4)nc4ccc(Br)cc34)CC2)cc1 | ? | 0.7% | 1.3% | -24.1 | ? | 4.6%
O=C(Cc1ccccc1)N/N=C/c1ccc([N+](=O)[O-])s1 | ? | / | ? | -29.3 | ? | ?
C=CCN1C(=O)c2ccccc2Sc2ccc(C(=O)N3CCC4(CC3)OCCO4)cc21 | -16.2% | / | / | -66.1* | -4.9% | -29.9%
CC1CCC/C=C/C(=O)c2c(O)cc(O)cc2CC(=O)O1 (centres undefined) | / | 7.08µM* | ? | -104.6* | / | 31.6µM*
COC(=O)[C@@H]1CCCN1C(=O)c1c(OC)cc(=O)n2c1CCN(Cc1cc(OC)ccc1F)CC2 | / | -6.2% | -0.6% | / | / | 3.2%
COc1ccc(S(=O)(=O)N2CCOC2CNC(=O)C(=O)NCCc2c[nH]c3ccccc23)cc1C (centres undefined) | ? | ? | ? | 27.4 | ? | ?
C=CCCCN1C=C(C(C)=O)C(c2ccccc2)NC1=O (centres undefined) | 18.2%[14.2 µM] | / | / | / | / | /
CCN(CC(=O)NCc1ccc(F)cc1)C(=O)c1cccc(S(=O)(=O)N(C)c2ccc(OC)cc2)c1 | / | / | / | -24.8 | / | -0.1%
O=C(NCc1nc(-c2ccc(C(F)(F)F)cc2)no1)Nc1ccc(F)cc1F | ? | -19.7% | -20.7% | 76.3 | 15.3% | -10.6%
COc1ccc(C2c3c(-c4ccccc4O)n[nH]c3C(=O)N2Cc2ccco2)cc1 (centres undefined) | -24.7% | -22.6% | -1.8% | ? | 0.58µM* | -3.3%
Cc1nn(Cc2ccc(Cl)c(Cl)c2)c(C)c1NC(=O)c1noc2c1CCc1ccccc1-2 | ? | ? | -15.9% | -39.5 | -24.6%[46.1 µM] | ?
Cc1nc2cc(NC(=O)c3ccc(S(=O)(=O)N(C)c4ccccc4)cc3)ccc2o1 | ? | -4.4% | -9.9% | -69.3* | -18.2% | 22.4µM*
COc1ccc(-c2ccc(/C=C(\NC(=O)c3ccccc3)C(=O)N3CCOCC3)o2)cc1 | ? | ? | ? | -62.9* | -19.2% | -11.2%
Cc1ccc(S(=O)(=O)c2nc(NCCN(C)C)sc2Cl)cc1 | ? | / | / | ? | -17.4% | -20.7%
Cc1ccc(NC(=O)c2oc3ccc(S(=O)(=O)N4CCC5(CC4)OCCO5)cc3c2C)cc1Cl | / | -3.5% | -10.1% | -18.5 | 4.3%[46.1 µM] | -22.6%
CCCCOC(=O)n1c(=O)oc2ccccc21 | 32.3% | / | -17.3% | -101.1* | 18.2% | 16.8%
C[C@]12c3[nH]c4ccc(Cl)cc4c3CCN1C(=O)[C@@H](CC(=O)NCCc1ccccn1)C[C@@H]2C(=O)N1CCCCC1 | / | -14.5% | -29.4% | -18.7 | / | -21.3%
Cc1ccc2nc(N3CCN(S(=O)(=O)c4ccc(C)c(Cl)c4)CC3)c(C#N)cc2c1 | 4.61µM* | / | / | -39.6 | ? | 0.7%
COc1ccc(-c2ccc(CN3C(CC(C)C)C(=O)N(Cc4cn(CCC5OCCO5)nn4)CCS3(=O)=O)cc2)cc1OC (centres undefined) | ? | -0.5% | -13.4% | -62.2* | / | -14.6%
Nc1c2c(nc3sc4c(c13)CCCC4)CCCCC2 | 7.3% | / | -19.3% | 56.5 | ? | -19.3%
CCCCC[C@H](C)N1C[C@H](COCc2ccccc2)Oc2cc(N3CC[C@@H](N(C)C)C3)ccc2S1(=O)=O | / | -14.3% | -16.0% | -100.6* | / | 2.6%
C=CCn1c(C)cc(-c2csc(NC(=O)CCc3nc4ccccc4c(=O)[nH]3)n2)c1C | -11.4% | -15.1% | -9.5% | -14.5 | -4.1% | ?
CCCCC[C@@H]1C=C(C(=O)O)[C@H](c2ccc(OC)c(OC)c2)N1S(=O)(=O)c1ccc(C)cc1 | / | -0.9% | -2.4% | -9.7 | / | -8.1%

High-throughput results as filed in PubChem.
